We go through eight compounds from PubChem BioAssay (EPA / NIEHS).

Read-out in test [1]: xenobiotic metabolism (CYP1A2), CYP1A2 (gene 1544)
Kind of test: CLD_CYP1A2_24hr: CellzDirect (CLD) Gene Expression Assay for xenobiotic metabolism (CYP1A2) at 24 hours (AID 2283683). The gist of the method: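 CYP1A2 mRNA induction measured by quantitative nuclease protection (chemiluminescent) in human primary hepatocytes 24 h after multi-concentration chemical dosing with daily fresh solutions. DMSO (0.2%) baseline; positive-direction fitting; morphology-based cytotoxicity noted.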

Read-out in test [2]: Cytochrome P450 2C19 (Homo sapiens) (UniProt P33261)
The test can be described thus: CLD_CYP2C19_24hr: CellzDirect (CLD) Gene Expression Assay for xenobiotic metabolism (CYP2C19) at 24 hours (AID 2283687).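 Further: activity means mRNA induction above DMSO vehicle baseline.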 In outline:
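CYP2C19 mRNA was quantified by qNPA chemiluminescence after 24 h of daily dosing of cultured human primary hepatocytes from two donors; vehicle was 0.2% DMSO, and increases over DMSO baseline were fitted.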

Read-out in test [3]: Cytochrome P450 2C9 (Homo sapiens) (UniProt P11712)
Kind of test: CLD_CYP2C9_24hr: CellzDirect (CLD) Gene Expression Assay for xenobiotic metabolism (CYP2C9) at 24 hours (AID 2283688). In outline: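 Induction of CYP2C9 mRNA was quantified by quantitative nuclease protection assay (chemiluminescence), gain of signal versus 0.2% DMSO vehicle, 24 h after dosing. Human primary hepatocytes (two donors) received fresh chemical daily at multiple concentrations; morphology-based cytotoxicity flagged yes/no.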

Read-out in test [4]: Cytochrome P450 3A4 (Homo sapiens) (UniProt P08684)
The test can be described thus: CLD_CYP3A4_24hr: CellzDirect (CLD) Gene Expression Assay for xenobiotic metabolism (CYP3A4) at 24 hours (AID 2283689). The gist of the method: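 CYP3A4 mRNA induction read by quantitative nuclease protection (chemiluminescence) 24 hr after dosing. Cultured human hepatocytes (two donor preparations) treated daily, vehicle 0.2% DMSO; phase-contrast morphology annotates cytotoxicity.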

Read-out in test [5]: alkyl and aryl transferase (GSTA2), GSTA2 (gene 2939)
The test can be described thus: CLD_GSTA2_24hr: CellzDirect (CLD) Gene Expression Assay for alkyl and aryl transferase (GSTA2) at 24 hours (AID 2283693). In outline: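 GSTA2 transcript levels were quantified by quantitative nuclease protection assay in primary human hepatocytes 24 h after daily dosing with fresh solutions at multiple concentrations; 0.2% DMSO vehicle as baseline, cytotoxicity flagged morphologically.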

Read-out in test [6]: ABC Transporter (ABCB1), ABCB1 (gene 5243)
Kind of test: CLD_ABCB1_48hr: CellzDirect (CLD) Gene Expression Assay for ABC Transporter (ABCB1) at 48 hours (AID 2283695). The gist of the method:
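ABCB1 mRNA was measured by quantitative nuclease protection assay (chemiluminescence) 48 h after dosing. Human hepatocyte cultures from two separate donors received fresh dosing solutions daily for two days, with 0.2% DMSO as vehicle. Positive-direction fit against DMSO.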

Read-out in test [7]: glucuronosyltransferase (UGT1A1), UGT1A1 (gene 54658)
Kind of test: CLD_UGT1A1_24hr: CellzDirect (CLD) Gene Expression Assay for glucuronosyltransferase (UGT1A1) at 24 hours (AID 2283696). The gist of the method:
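UGT1A1 transcript induction was measured by quantitative nuclease protection assay (chemiluminescence) in human hepatocyte cultures 24 h after daily fresh dosing, with 0.2% DMSO as vehicle and baseline.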

Read-out in test [8]: xenobiotic metabolism (CYP1A2), CYP1A2 (gene 1544)
The test can be described thus: CLD_CYP1A2_48hr: CellzDirect (CLD) Gene Expression Assay for xenobiotic metabolism (CYP1A2) at 48 hours (AID 2283703). In outline:
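Cytotoxicity was flagged yes/no from morphology, while CYP1A2 transcript induction was detected by qNPA chemiluminescence after a 48-hour exposure. Human primary hepatocyte cultures from separate donors received fresh dosing solutions daily over two days, with 0.2% DMSO as vehicle and baseline.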

Read-out in test [9]: Broad substrate specificity ATP-binding cassette transporter ABCG2 (Homo sapiens) (UniProt Q9UNQ0)
The test can be described thus: CLD_ABCG2_48hr: CellzDirect (CLD) Gene Expression Assay for ABC Transporter (ABCG2) at 48 hours (AID 2283704). In outline:
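ABCG2 transcript measured at 48 h by quantitative nuclease protection (chemiluminescent) and fitted for increase relative to 0.2% DMSO. Hepatocyte cultures from separate donors got fresh compound daily over two days; morphology annotated cytotoxicity.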

Read-out in test [10]: ABC Transporter (ABCB1), ABCB1 (gene 5243)
Kind of test: CLD_ABCB1_24hr: CellzDirect (CLD) Gene Expression Assay for ABC Transporter (ABCB1) at 24 hours (AID 2283684). In outline: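 ABCB1 mRNA induction versus 0.2% DMSO vehicle was read by qNPA chemiluminescence at 24 h. Cultured human hepatocytes from two donor preparations received daily fresh dosing, and phase-contrast cytotoxicity calls were annotated alongside the data.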

Read-out in test [11]: Cytochrome P450 2B6 (Homo sapiens) (UniProt P20813)
The test can be described thus: CLD_CYP2B6_24hr: CellzDirect (CLD) Gene Expression Assay for xenobiotic metabolism (CYP2B6) at 24 hours (AID 2283686). The gist of the method: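 qNPA chemiluminescent measurement of mRNA at 24 hours in human primary hepatocyte cultures from two donor preparations, with daily fresh dosing and 0.2% DMSO vehicle as baseline. Morphology-based cytotoxicity flagged yes/no.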

Read-out in test [12]: sulfotransferase (SULT2A), SULT2A1 (gene 6822)
The test can be described thus: CLD_SULT2A_24hr: CellzDirect (CLD) Gene Expression Assay for sulfotransferase (SULT2A) at 24 hours (AID 2283694). In outline:
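mRNA is measured by qNPA: probe hybridisation, S1 nuclease digestion, chemiluminescence, in lysates from human primary hepatocytes harvested 24 h after daily dosing. Vehicle was 0.2% DMSO. Phase-contrast microscopy flagged cytotoxicity (yes/no).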

Read-out in test [13]: Cytochrome P450 3A4 (Homo sapiens) (UniProt P08684)
The test can be described thus: CLD_CYP3A4_48hr: CellzDirect (CLD) Gene Expression Assay for xenobiotic metabolism (CYP3A4) at 48 hours (AID 2283698). In outline: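 CYP3A4 induction read by qNPA chemiluminescence after 48 h, with fresh dosing solutions on consecutive days, in cultured human hepatocytes (two donors). Vehicle 0.2% DMSO as baseline; microscopy-based cytotoxicity annotated yes/no alongside data.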

Read-out in test [14]: HMG-CoA synthase (HMGCS2), HMGCS2 (gene 3158)
Kind of test: CLD_HMGCS2_24hr: CellzDirect (CLD) Gene Expression Assay for HMG-CoA synthase (HMGCS2) at 24 hours (AID 2283691). The gist of the method: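 qNPA with S1 nuclease digestion and chemiluminescent detection gave HMGCS2 transcript levels, fitted upward against 0.2% DMSO vehicle. Cultured human hepatocytes (two donors) received fresh compound daily and were harvested at 24 h; phase-contrast morphology flagged cytotoxicity.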

Read-out in test [15]: Cytochrome P450 2B6 (Homo sapiens) (UniProt P20813)
The test can be described thus: CLD_CYP2B6_48hr: CellzDirect (CLD) Gene Expression Assay for xenobiotic metabolism (CYP2B6) at 48 hours (AID 2283699).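 Further: actives raise transcript level above DMSO so potency reflects induction.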 The gist of the method:
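CYP2B6 transcript induction, read by quantitative nuclease protection (S1 digestion, chemiluminescent detection) 48 h after dosing, is fitted upward against 0.2% DMSO. Cultured human liver primary cells, two donor preparations, received fresh chemical daily over multiple concentrations.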

Read-out in test [16]: Glyceraldehyde-3-phosphate dehydrogenase (Homo sapiens) (UniProt P04406)
Kind of test: CLD_GAPDH_24hr: CellzDirect (CLD) Gene Expression Assay for Baseline Control (Glyceraldehyde 3-phosphate dehydrogenase) at 24 hours (AID 2283692). The gist of the method: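 GAPDH baseline-control readout: qNPA chemiluminescent mRNA signal in human primary hepatocytes harvested 24 h after daily dosing, normalised to 0.2% DMSO with positive fitting direction; cytotoxicity annotated by phase-contrast morphology.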

Read-out in test [17]: xenobiotic metabolism (CYP1A1), CYP1A1 (gene 1543)
Kind of test: CLD_CYP1A1_48hr: CellzDirect (CLD) Gene Expression Assay for xenobiotic metabolism (CYP1A1) at 48 hours (AID 2283705). In outline: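 CYP1A1 transcript measured by quantitative nuclease protection (chemiluminescent) 48 h after two daily treatments of human hepatocyte cultures, versus 0.2% DMSO. Morphology-based cytotoxicity flags accompany data; two donor preparations used.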

Read-out in test [18]: Broad substrate specificity ATP-binding cassette transporter ABCG2 (Homo sapiens) (UniProt Q9UNQ0)
The test can be described thus: CLD_ABCG2_24hr: CellzDirect (CLD) Gene Expression Assay for ABC Transporter (ABCG2) at 24 hours (AID 2283685). In outline: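 ABCG2 mRNA induction, read as gain of chemiluminescent signal over 0.2% DMSO, was measured by quantitative nuclease protection at 24 h. Cultured human liver hepatocytes were given fresh dosing solutions of test chemicals at several concentrations each day.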

Records with an inconclusive call do not appear. Calls of active or inactive are those of the source. How the source made its calls: active means hit-call score of the fitted dose curve at least 0.9, where 1 is the maximum; inconclusive means response in the unintended direction; inactive means score below 0.9.

Chain of Cytochrome P450 2C19 (Homo sapiens) (P33261 whole entry, looked up): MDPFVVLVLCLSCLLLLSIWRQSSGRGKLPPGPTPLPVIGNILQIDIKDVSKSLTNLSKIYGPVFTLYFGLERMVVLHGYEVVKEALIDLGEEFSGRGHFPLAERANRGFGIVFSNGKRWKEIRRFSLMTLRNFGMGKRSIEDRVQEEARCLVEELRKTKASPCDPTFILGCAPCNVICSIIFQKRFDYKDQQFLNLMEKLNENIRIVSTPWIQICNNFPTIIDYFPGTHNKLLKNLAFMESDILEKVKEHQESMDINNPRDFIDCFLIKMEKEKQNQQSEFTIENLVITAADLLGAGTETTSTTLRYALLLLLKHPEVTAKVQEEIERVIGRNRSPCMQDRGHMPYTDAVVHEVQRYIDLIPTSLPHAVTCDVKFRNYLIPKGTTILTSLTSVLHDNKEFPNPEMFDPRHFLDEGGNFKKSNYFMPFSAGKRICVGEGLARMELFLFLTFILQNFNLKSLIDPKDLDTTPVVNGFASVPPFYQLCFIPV
Chain of Broad substrate specificity ATP-binding cassette transporter ABCG2 (Homo sapiens) (Q9UNQ0 whole entry, looked up): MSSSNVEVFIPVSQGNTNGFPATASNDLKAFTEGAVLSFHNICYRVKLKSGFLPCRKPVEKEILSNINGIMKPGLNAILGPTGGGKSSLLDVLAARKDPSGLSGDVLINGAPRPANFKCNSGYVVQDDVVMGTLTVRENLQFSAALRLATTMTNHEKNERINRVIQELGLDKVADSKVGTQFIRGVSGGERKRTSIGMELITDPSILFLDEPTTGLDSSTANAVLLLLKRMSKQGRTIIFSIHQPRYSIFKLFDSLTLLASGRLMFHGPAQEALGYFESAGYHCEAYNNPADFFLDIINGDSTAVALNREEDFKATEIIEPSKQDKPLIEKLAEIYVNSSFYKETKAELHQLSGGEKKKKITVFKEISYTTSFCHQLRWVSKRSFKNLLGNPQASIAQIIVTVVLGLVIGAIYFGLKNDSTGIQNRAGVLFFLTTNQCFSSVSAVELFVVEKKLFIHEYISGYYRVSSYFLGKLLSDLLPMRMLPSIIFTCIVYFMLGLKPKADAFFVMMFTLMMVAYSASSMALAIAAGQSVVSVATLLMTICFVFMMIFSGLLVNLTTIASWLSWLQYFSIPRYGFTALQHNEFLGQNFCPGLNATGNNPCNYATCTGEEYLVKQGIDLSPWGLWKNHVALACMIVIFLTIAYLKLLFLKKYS
Chain of Cytochrome P450 3A4 (Homo sapiens) (P08684 whole entry, looked up): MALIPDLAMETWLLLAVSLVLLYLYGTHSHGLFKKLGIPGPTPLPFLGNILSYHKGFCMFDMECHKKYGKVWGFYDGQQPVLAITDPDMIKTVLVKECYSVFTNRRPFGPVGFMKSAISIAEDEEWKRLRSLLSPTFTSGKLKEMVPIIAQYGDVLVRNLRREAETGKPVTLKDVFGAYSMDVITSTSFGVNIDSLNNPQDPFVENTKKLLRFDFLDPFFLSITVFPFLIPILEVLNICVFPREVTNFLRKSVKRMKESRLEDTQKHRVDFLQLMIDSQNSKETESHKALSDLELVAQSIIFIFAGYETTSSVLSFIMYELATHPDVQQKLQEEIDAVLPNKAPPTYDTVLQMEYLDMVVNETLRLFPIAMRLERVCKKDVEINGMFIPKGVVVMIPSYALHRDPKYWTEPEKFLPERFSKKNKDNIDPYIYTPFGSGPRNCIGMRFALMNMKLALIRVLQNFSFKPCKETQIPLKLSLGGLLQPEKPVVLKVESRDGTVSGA
Chain of Glyceraldehyde-3-phosphate dehydrogenase (Homo sapiens) (P04406 whole entry, looked up): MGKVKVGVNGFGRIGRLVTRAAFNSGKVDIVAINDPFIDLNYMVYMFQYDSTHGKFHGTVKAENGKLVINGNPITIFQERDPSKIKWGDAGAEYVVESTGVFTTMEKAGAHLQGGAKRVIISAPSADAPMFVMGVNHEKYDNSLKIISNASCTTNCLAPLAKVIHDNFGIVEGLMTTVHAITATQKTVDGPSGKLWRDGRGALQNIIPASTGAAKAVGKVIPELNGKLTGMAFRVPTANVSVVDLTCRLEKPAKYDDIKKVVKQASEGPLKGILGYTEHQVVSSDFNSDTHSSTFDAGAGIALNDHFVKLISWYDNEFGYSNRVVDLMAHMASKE

For `Clc1cccc(C(Cl)(Cl)Cl)n1`, the compound was classed as inactive in [1], in [2], in [3], in test [4], in test [5] and in test [6]. Also, the compound was classed as inactive in test [7], in [8] and in test [9].
For `COP(=S)(OC)SCn1nnc2ccccc2c1=O`, the half-maximal activity concentration (AC50) – broadly, the concentration giving half of the maximal activity seen – in [1] is 2.27 µM (active); in [11], 4.46 µM (active); in [4], 20 µM (active); in test [7], 9.43 µM (active); in [13] it was 12.8 µM (active); in test [8] it was 0.409 µM (active). Further, the compound was classed as inactive in test [10], in test [5], in test [12], in [6] and in test [9].
For `Cc1nc(N(C)C)nc(OC(=O)N(C)C)c1C`, the half-maximal activity concentration (AC50) was 3.66 µM (active) in test [1]; 4.29 µM (active) in [11]; 20 µM (active) in test [4]; 5.26 µM (active) in [15]; 3.27 µM (active) in test [8]. In addition, the compound was classed as inactive in [2], in test [14], in test [6] and in test [7].
As for `O=P(O)(O)CCCl`, the call in test [1], in test [10], in test [11], in test [2], in [4] and in [16] was inactive. The call in test [5], in [7], in test [15], in [8] and in test [17] was inactive.
As for `Nc1cnn(-c2ccccc2)c(=O)c1Cl`, the AC50 in test [1] is 5.8 µM (active); in test [8] it was 4.24 µM (active). Besides, the outcome in test [18], in test [3], in test [16], in test [7], in test [13] and in test [9] was inactive. Moreover, the result in test [17] was inactive.
Take `CC1(C)C(C=C(Cl)Cl)C1C(=O)OC(C#N)c1cccc(Oc2ccccc2)c1` (configuration not stated): the half-maximal activity concentration (AC50) was 11 µM (active) in test [1], 4.4 µM (active) in test [11], 6.01 µM (active) in test [7] and 14.6 µM (active) in [8]. The result in test [2], in [5] and in test [6] was inactive.
As to `Nc1c(Cl)c(Cl)nc(C(=O)O)c1Cl`, the AC50 in [1] is 20 µM (active); in [8], 5.16 µM (active). The outcome in test [11], in test [2], in test [4], in [14], in [12] and in test [7] was inactive.
On to `OC(c1ccc(Cl)cc1)(c1ccc(Cl)cc1)C(Cl)(Cl)Cl`, for which the call in test [1], in test [6], in test [7], in test [8] and in test [9] was inactive. The values for the AC50 in test [11], in [4] and in test [17] were 4.08 µM (active), 4.09 µM (active) and 20 µM (active), respectively.
